Screens as filed in PubChem.
The list is not random: actives were taken first. Their share in the collection is about 1.2%.
Rev-erbA mod: Rev-erb alpha (human) modulation; P20393; Rev-erbα–FITC-DNA binding, fluorescence polarization, 90 min; activity, % at 10 µM; 370,000 compounds, 0.79% hits; AID 1259318;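 active means activity above about 14%, limit read from the data; passing the limit was not always enough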;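 further: 0% = DMSO wells with 35 nM protein and 100% = DMSO wells with 750 nM protein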
Target sequence (P20393 whole entry, looked up): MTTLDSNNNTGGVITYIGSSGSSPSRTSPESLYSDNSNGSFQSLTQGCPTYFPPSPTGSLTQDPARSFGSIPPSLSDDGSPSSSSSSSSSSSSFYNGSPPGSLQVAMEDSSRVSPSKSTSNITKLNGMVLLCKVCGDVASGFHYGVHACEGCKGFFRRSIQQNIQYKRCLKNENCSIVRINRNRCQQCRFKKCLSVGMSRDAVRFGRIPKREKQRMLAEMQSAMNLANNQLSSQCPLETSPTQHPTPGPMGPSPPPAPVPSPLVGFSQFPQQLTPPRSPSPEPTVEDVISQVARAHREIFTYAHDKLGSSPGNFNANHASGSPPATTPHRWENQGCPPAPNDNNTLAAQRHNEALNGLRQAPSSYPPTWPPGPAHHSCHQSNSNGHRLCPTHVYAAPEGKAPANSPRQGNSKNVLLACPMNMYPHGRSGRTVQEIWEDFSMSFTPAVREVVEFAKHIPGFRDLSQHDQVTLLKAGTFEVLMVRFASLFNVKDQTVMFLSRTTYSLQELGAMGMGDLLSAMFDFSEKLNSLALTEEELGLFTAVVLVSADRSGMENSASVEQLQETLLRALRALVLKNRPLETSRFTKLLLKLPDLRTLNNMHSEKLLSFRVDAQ
PG9 binder: binds the HIV-1 gp120 antibody PG9 | TR-FRET gp120-PG9 antibody binding | inhibition, % at 6.7 µM | 360,000 compounds, 0.43% hits; in the data active means inhibition above about 8.5%
PKA-R1A activ: activates the PKA-R1A holoenzyme complex; PKA-R1A dissociation, Cy5-IP20 fluorescence polarization; scaled: DMSO 0%, 113 µM cGMP 100%; AID 504707; activation, % at 11.4 µM; 340,000 compounds, 0.083% hits; P00514+P68181;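 active means percent activation above the mean of all tested compounds plus 3 SD, cut at about 19% in these data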;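 further: higher means more PKAc released from R1A so a rise in polarization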
PKA-R2B activ: PKA-R2B complex activation; P22694+P31323; PKA-R2B holoenzyme dissociation, Cy5-IP20 fluorescence polarization; R2B truncated from residue 108, S112A mutant; 0% DMSO only, 100% 113 µM cGMP; activation, % at 11.4 µM; 340,000 compounds, 0.079% hits;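 active means activation above a cutoff set at the mean over all compounds plus 3 SD, cut at about 18% in these data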;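 further: higher means more holoenzyme dissociation and a rise in polarization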
R2B FP artifact: counter-screen for PKA-R2B activators: fluorescence polarization artifacts. 270 compounds, 6% hits. FP artifact counterscreen. shares compounds with PKA-R2B activ. activation, % at 11.4 µM; in the data active means activation above about 20%;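 further: Cy5 labelled IP20 peptide probe with compound but no PKA protein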
PKA-R2B act conf: confirmation of human PKA-R2B complex activators; shares compounds with PKA-R2B activ; fluorescence polarization, activation; activation, % at 11.4 µM; 270 compounds, 9% hits; in the data active means activation above about 19%
R1A FP artifact: fluorescence polarization artifact in PKA-R1A activator counter-screen | shares compounds with PKA-R1A activ | activation, % at 11.4 µM | AID 504799 | 280 compounds, 7% hits | Cy5-IP20 peptide alone, fluorescence polarization artifact counterscreen;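 active means mean activation over triplicate runs exceeds the adjusted cutoff derived for the parent primary screen, cut at about 19% in these data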;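 further: no PKA protein present so any polarization rise reflects compound interference; 0% = tracer peptide mix alone and 100% = mix with added PKA catalytic subunit; higher means stronger polarization artifact and likely false positive in parent screen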
PKA-R1A act conf: PKA-R1A complex activation, confirmation; shares compounds with PKA-R1A activ; Cy5-IP20 fluorescence polarization, PKA-R1A holoenzyme dissociation; activation, % at 11.4 µM; 280 compounds, 9% hits; AID 504800;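 active means mean activation over replicate wells exceeds the adjusted hit threshold taken from the earlier primary screen, cut at about 20% in these data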;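 further: 0% = holoenzyme mix with DMSO only and 100% = cGMP-activated control wells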
PG9 bind confirm: PG9 antibody binding, confirmed | shares compounds with PG9 binder | TR-FRET PG9 antibody binding, biochemical | inhibition, % at 6.7 µM | 1,500 compounds, 90% hits | AID 651571; in the data active means inhibition above about 9%
PGV04 counter: binds control antibody PGV04 in PG9 binder counter-screen. shares compounds with PG9 binder. TR-FRET PGV04 antibody-gp120 binding, biochemical. inhibition, % at 6.7 µM. 1,500 compounds, 95% hits. AID 651604; in the data active means inhibition above about 9.5%
Starred values were filed as active, the others as inactive; nt = no result shown; ! = not active in a repeat.

SMILES	Rev-erbA mod	PG9 binder	PKA-R1A activ	PKA-R2B activ	R2B FP artifact	PKA-R2B act conf	others
CC(Cc1ccccc1)N(C)CC1C(=O)C2CCC1C2 (stereo unspecified)	0.7	-0.4	-12.3	-3.0	nt	nt
Cc1ccc(/C=C2/C(=O)NC(=O)N(CCc3ccc(F)cc3)C2=O)o1	-5.1	0.6	8.3	24.2*	1.9	3.7
NCCc1cc(O)c(O)cc1O	-28.1	11.1*!	0.0	12.0	nt	nt
N#CCCn1cc(C=C2C(=O)NC(=O)NC2=O)c(-c2ccccc2)n1	-8.0	-2.9	9.5	19.1*	4.7	1.9
C#C[C@@H]1CC2C3CCC4=C[C@@H](OC(C)=O)CCC4C3CC[C@]2(C)[C@H]1OC(C)=O (stereo partly specified)	5.5	nt	nt	nt	nt	nt
O=C1CC[C@@]2(O)[C@H]3Cc4ccc(O)c5c4C2(CCN3CC2CC2)[C@H]1O5	-7.8	nt	nt	nt	nt	nt
CCOP(=O)(OCC)C(NC(=O)c1ccccc1Cl)=C(Cl)Cl	2.5	-1.1	13.5	18.5*	7.5	0.4
Cn1c(O)c(/C=C2\C=Nc3ccccc32)c(=O)n(C)c1=O	4.3	18.3*	5.3	-4.8	nt	nt	PG9 bind confirm=13.4*;PGV04 counter=28.0*
O=C1CC2OCC=C3CN4CC[C@]56c7ccccc7N1C5[C@H]2[C@H]3CC46 (stereo partly specified)	-3.9	nt	nt	nt	nt	nt
CCOP(=O)(C(NC(=O)c1ccccc1Cl)=C(Cl)Cl)c1ccccc1 (stereo unspecified)	-4.6	-0.2	7.9	-0.5	nt	nt
Oc1ccc2c3c1O[C@H]1[C@@H](O)CC[C@@]4(O)[C@@H](C2)N(CC2CCC2)CC[C@]314	-8.9	-0.8	-9.2	18.7*!	5.3	2.7
COc1ccc(CCN)cc1O	-8.6	-2.0	-12.5	-2.6	nt	nt
Cc1cc(O)c2c(c1)C(=O)C13C(=C2O)C(=O)[C@H]2[C@@H](O)[C@@H]1[C@H]1[C@H](O)[C@@H]3C(=O)C3=C(O)c4c(O)cc(C)cc4C(=O)C312 (stereo partly specified)	nt	nt	17.1	36.7*	nt	nt
C[C@H]1[C@H](O)[C@@H](C)/C=C/C=C/CC/C=C/C=C/C=C/C=C/C(OC2O[C@H](C)[C@@H](O)[C@H](N)[C@@H]2O)CC2O[C@](O)(CC(O)C(O)CCC(O)CC(O)CC(O)CC(=O)O[C@H]1C)CC(O)C2C(=O)O (stereo partly specified)	-0.7	nt	nt	nt	nt	nt
CCn1cc(CN2CCCC(C(=O)c3cccc(OC)c3)C2)c(C)n1 (stereo unspecified)	-5.5	-0.9	4.8	2.3	nt	nt
C#CCN(C)C(C)Cc1ccccc1 (stereo unspecified)	1.4	-1.9	-8.4	18.8*	0.9	2.0
C=CC[C@]1(O)CCC2C3CCC4=CC(=O)CCC4=C3C=C[C@@]21C (stereo partly specified)	-5.4	nt	nt	nt	nt	nt
CC(C)(N)Cc1ccccc1	0.8	nt	nt	nt	nt	nt
O=C1NC(=S)NC(=O)C1=Cc1cccn1-c1ccc(O)cc1	-33.7	-0.7	21.2*	1.5	nt	nt	R1A FP artifact=3.8;PKA-R1A act conf=1.4
CCCn1cc(CN2CCCC(C(=O)c3cccc(OC)c3)C2)c(C)n1 (stereo unspecified)	-1.8	1.6	8.3	21.1*	2.2	0.6
CCN1C(=O)C(=C/C=C/c2ccco2)C(=O)N(CC)C1=S	-2.5	-2.0	-10.7	0.7	nt	nt
O=C(O)c1cccc2c1NC(C(=O)O)C1CC(Sc3ccccc3[N+](=O)[O-])C(Cl)C21 (stereo unspecified)	-33.0	-9.9	5.4	21.5*	24.0*	14.8
